{"source": "the supplement of paper PMC10338343", "note": "± gives the standard deviation."}
{"test_system": "MILI (PIWIL2) piRISC loaded with L1MC piRNA (26 nt)", "experiment": "pre-steady-state target cleavage rate (min^-1); guide: L1MC piRNA 5'p-UAACUAAAUACUAUGCAAGCUGUAGG; higher = faster piRNA-guided slicing of the target", "conditions": "auxiliary factor: 500 nM mouse GTSF1", "in_short": "(§1)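 Using HEPES–potassium acetate buffer at 33 °C, 1 nM active affinity-purified piRISC with a single synthetic guide was mixed with 0.1 nM transcribed, DNA-blocked target RNA library for 0–8 or 0–960 min, with or without 500 nM GTSF1 partner protein. Uncleaved targets were sequenced and normalised to depth and to weakly complementary targets, and three trials were pooled with k3 capped at 0.0001 min^-1. A burst-and-steady-state fit gave the pre-steady-state cleavage rate.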"}
{"sequence": "UCCUGGUACAGCAAGCAUAGUAUUUACAAA", "pre-steady-state target cleavage rate": "0.0528 ± 0.019"}
{"sequence": "UCCUGGAUGUCGAUACAUAGUAUUUAGUUA", "pre-steady-state target cleavage rate": "0.0231 ± 0.0046"}
{"sequence": "UCCUGGAUGUGCUUGCAAACUAUUUAGUUA", "pre-steady-state target cleavage rate": "0.00852 ± 0.0038"}
{"sequence": "UCCUGGAACAGCUUGCAUAGUAUUAUCAAA", "pre-steady-state target cleavage rate": "0.0521 ± 0.017"}
{"sequence": "UCCUGGAUGAGCUUGCAUAGUAUAUAGAUA", "pre-steady-state target cleavage rate": "0.019 ± 0.0076"}
{"sequence": "UCCUGGAACAGCUUGCAUAGUAUAAUGAAA", "pre-steady-state target cleavage rate": "0.0341 ± 0.013"}
{"sequence": "UCCUGGAACAGCUUGCAUAGUAUUUAGAUA", "pre-steady-state target cleavage rate": "0.137 ± 0.025"}
{"sequence": "UCCUCCUACAGCUUGCUAAGUAUUUAGUAA", "pre-steady-state target cleavage rate": "0.0708 ± 0.013"}
{"sequence": "UCCUGGAUGUCGAACGUAACUAUAUAGUUA", "pre-steady-state target cleavage rate": "< 0.0001"}
{"sequence": "UCCUGGAUCAGCUUGCAUACUAUUUAGAAA", "pre-steady-state target cleavage rate": "0.0141 ± 0.0069"}
{"sequence": "UCCUGGAUGAGCUUGCUAAGUAUUUAGUAA", "pre-steady-state target cleavage rate": "0.0109 ± 0.0046"}
{"sequence": "UCCUGCUACAGCUUGGAUAGUAUUUAGAUA", "pre-steady-state target cleavage rate": "0.0476 ± 0.016"}
{"sequence": "UCCUGGAUGUCCAUGCAUAGUAUUUACUUA", "pre-steady-state target cleavage rate": "0.0292 ± 0.0095"}
{"test_system": "MILI (PIWIL2) piRISC loaded with L1MC piRNA (26 nt)", "experiment": "pre-steady-state target cleavage rate (min^-1); guide: L1MC piRNA 5'p-UAACUAAAUACUAUGCAAGCUGUAGG; MIWI and MILI are mouse PIWI proteins and EfPiwi is from a freshwater sponge; tags in brackets are library labels; higher = faster piRNA-guided slicing of the target", "conditions": "auxiliary factor: none (no GTSF1)", "in_short": "as §1"}
{"sequence": "UCCUGGAUGUCGAACGUAUGCUAUUUAGUUA", "pre-steady-state target cleavage rate": "< 0.0001"}
{"sequence": "UCCUGGAUGUCGAACGCUAGUAUUUAGUUA", "pre-steady-state target cleavage rate": "< 0.0001"}
{"sequence": "UCCUGGAUGUCGAACGUAAGUAAUUAGUUA", "pre-steady-state target cleavage rate": "< 0.0001"}
